The record followed here is PubChem BioAssay (Tox21).

Values without a mark were called inactive. The source made the active and inactive calls. Calls come from the whole dose curve; as a rule, active = well fitted curve in the direction sought with a large enough effect in the repeat runs; inconclusive = weak or mixed curves; inactive = flat fitted curve, though single readings scatter.
% is set by controls: 0 for no effect and ±100 for the full control effect.

The nature of this test: qHTS assay to test for compound auto fluorescence at 460 nm (blue) in HepG2 cell free culture (AID 720685). The following applies: Cell-free culture medium, blue autofluorescence 405/460 nm; series mostly up to 46 µM; fluorescence, % of fluorescent control: at the top concentration. The source says:
U.S. Tox21 Program National Center for Advancing Translational Sciences [NCATS] NIH Chemical Genomics Center [NCGC] U.S. Environmental Protection Agency [EPA] National Institutes of Environmental Health Sciences [NIEHS] National Toxicology Program [NTP] U.S. Food and Drug Administration [FDA] Tox21 Assay Overview: Compound auto fluorescence often interferes with screening of the compound library against various biological targets and signaling pathways. Some of these compounds may have fluorophoric properties. Such properties may interfere with the assay outputs resulting in false positives and/or negatives. To decrease such complications and ensure the compound activities are relevant in terms of biological response, the Tox21 10K compound library was screened for auto fluorescence. From the fluorophores used as reporter signals in our screening assays, the auto fluorescence equivalencies of compounds against three fluorophores have been evaluated: Triamterene, Fluorescein and Rose Bengal sodium for blue, green and red fluorescence, respectively. The fluorescence intensities were measured using Excitation/Emission wavelengths at 405/460nm, 485/535nm and 540/590nm for blue, green and red labels, respectively. This assay includes the blue fluorescence data.
Tox21 Assay Protocol Summary: 5 uL of culture medium (MEM containing 10% FBS) per well was dispensed into black wall/clear bottom 1536-well plates using a Multidrop Combi Dispenser (ThermoFisher Scientific, Waltham, MA). After 23 nL compound or DMSO vehicle was transferred into assay plate by a pintool work station (Kalypsys, San Diego, CA), fluorescence intensities in the assay plates were measured by an Envision (PerkinElmer, Shelton, CT) plate reader using three labels for measuring blue, green and red fluorescence at […] 460, 535 and 590nm respectively.
Turning to `O=C1OC(O)C(C(Cl)Cl)=C1Cl` (stereo not given), the “fluorescence, % of fluorescent control” value was 0.164% [at 95.7 µM].

`CCCOC(=O)c1ccc(O)cc1`: the Potency result was “inactive”.

In the case of `O=C(O)c1cc(=O)c2c3nc4ccccc4oc-3cc(=O)c2[nH]1`, the “fluorescence, % of fluorescent control” value is 0.702%.

For `CN1CCN(c2ccccc2/C=C2\SCCN(c3ccc(Cl)c(Cl)c3)C2=O)CC1`, the “fluorescence, % of fluorescent control” value was 0.818% [at 91.3 µM].

For `CC(=O)OCC(=O)[C@@]1(O)CC[C@H]2[C@@H]3C[C@H](C)C4=CC(=O)C=C[C@]4(C)[C@H]3[C@@H](O)C[C@@]21C`, the “fluorescence, % of fluorescent control” value was 0.0381%.

For `C=CC[N+]1([C@H]2C[C@H]3[C@@H]4CC[C@H]5C[C@H](O)[C@@H](N6CCOCC6)C[C@]5(C)[C@H]4CC[C@]3(C)[C@H]2OC(C)=O)CCCC1`, the “fluorescence, % of fluorescent control” value was -0.152%.

For the molecule `Nc1nc(/C(=C/CC(=O)O)C(=O)N[C@@H]2C(=O)N3C(C(=O)O)=CCS[C@H]23)cs1`, the “fluorescence, % of fluorescent control” value is 0.35%.

For the molecule `C=CCN1C(=O)C(CC(C)C)NC1=S` (stereo not given), the Potency result is “inactive”.

As for `O=P(O)(O)OP(=O)(O)OP(=O)(O)O`, the “fluorescence, % of fluorescent control” value was 0.0229%.

In the case of `CCN(CC)C(=O)[C@]1(c2ccccc2)C[C@@H]1CN`, the “fluorescence, % of fluorescent control” value is 0.0124%.

For `CN(C/C=C/c1ccccc1)Cc1cccc2ccccc12`, the “fluorescence, % of fluorescent control” value was -0.14%.

`CC(=O)Nc1ccc(OC(C)=O)cc1`: the “fluorescence, % of fluorescent control” value was -0.0385%.

For `CCCCCCCCCCCCCCCCCCNC(=O)OC1CCN(C(=O)OC[C@H](COC(=O)N(Cc2cccc[n+]2CC)C(=O)c2ccccc2OC)OC)CC1`, the “fluorescence, % of fluorescent control” value is -0.0059%.

Consider `CCCCCCCCCCCCN1CCCC1=O`, for which the “fluorescence, % of fluorescent control” value was -0.2% [at 91.3 µM].

Regarding `CCN(CC)CC#CCOC(=O)C(O)(c1ccccc1)C1CCCCC1` (stereo not given), the “fluorescence, % of fluorescent control” value was -0.065%.

`CCOc1ccc(NC(=S)Nc2ccc(OCC)cc2)cc1`: the “fluorescence, % of fluorescent control” value was -0.0188%.

Turning to `c1ccc(-c2ccc(C(c3ccccc3)n3ccnc3)cc2)cc1` (stereo not given), the “fluorescence, % of fluorescent control” value was 0.0223%.

As for `SC1CCCCC1`, the “fluorescence, % of fluorescent control” value is 0.0316% [at 95.7 µM].

Turning to `O=C(CCCCCCCCc1cccnc1)N1CCC(C=C(c2ccccc2)c2ccccc2)CC1`, the “fluorescence, % of fluorescent control” value was 0.481% [at 91.3 µM].

For the molecule `CC(=O)N(C)C`, the Potency entry was “inactive”.

On to `C=C1[C@H](CO)[C@@H](O)C[C@@H]1n1cnc2c(=O)[nH]c(N)nc21`, for which the “fluorescence, % of fluorescent control” value was -0.0024%.

On to `O=C1OC(=O)c2cc(-c3ccc4c(c3)C(=O)OC4=O)ccc21`, for which the “fluorescence, % of fluorescent control” value was 0.0067% [at 91.3 µM].

Turning to `COC(=O)C(CN)c1c[nH]c2ccc(OC)cc12` (stereo not given), the “fluorescence, % of fluorescent control” value is -0.0245%.

On to `CCCCCCCCOC(=O)c1cc(O)c(O)c(O)c1`, for which the “fluorescence, % of fluorescent control” value is -0.0255% [at 91.3 µM].

In the case of `Cc1ccc(C(C)(C)c2ccc(C)cc2)cc1`, the “fluorescence, % of fluorescent control” value is 0.0252%.

As to `CC(=O)O[C@H]1C[C@@H]2CC[C@@H]3[C@H](CC[C@@]4(C)[C@H]3C[C@H]([N+]3(C)CCCCC3)[C@@H]4OC(C)=O)[C@@]2(C)C[C@@H]1[N+]1(C)CCCCC1`, the “fluorescence, % of fluorescent control” value is -0.0998%.

As for `CNC(=O)OCc1cccc(COC(=O)NC)n1`, the “fluorescence, % of fluorescent control” value was -0.0097%.

On to `CC(Cc1ccc(O)c(O)c1)C(C)Cc1ccc(O)c(O)c1` (stereo not given), for which the “fluorescence, % of fluorescent control” value was 0.143% [at 91.3 µM].

Turning to `COC(=O)[C@H]1[C@H]2C[C@H]3c4[nH]c5ccccc5c4CCN3C[C@H]2CC[C@@H]1O`, the “fluorescence, % of fluorescent control” value was 3.41%.

Take `CC[N+](CC)(CC)CCC(O)(c1ccccc1)C1CCCCC1` (stereo not given): the “fluorescence, % of fluorescent control” value was -0.106% [at 18.6 µM].

Consider `C[S+](C)CCC(N)C(=O)O` (stereo not given), for which the “fluorescence, % of fluorescent control” value was 0.0203%.

`C[C@H](Cc1ccc(O)c(O)c1)[C@@H](C)Cc1ccc(O)c(O)c1`: the “fluorescence, % of fluorescent control” value is 0.367%.

On to `Cc1cccc(C)c1NC(=O)C1CCCCN1C` (stereo not given), for which the “fluorescence, % of fluorescent control” value is 0.116%.

`CC(C)(O/N=C(\C(=O)N[C@@H]1C(=O)N2C(C(=O)[O-])=C(C[n+]3ccccc3)CS[C@H]12)c1csc(N)n1)C(=O)O`: the “fluorescence, % of fluorescent control” value is 0.515% [at 18.6 µM].

As to `C[C@@H]1C(=O)NC2=Nc3cccc(Cl)c3CN21`, the “fluorescence, % of fluorescent control” value is 0.219%.

Regarding `CO/N=C(\C(=O)N[C@@H]1C(=O)N2C(C(=O)[O-])=C(C[n+]3ccc(N)n3CCO)CS[C@H]12)c1csc(N)n1`, the “fluorescence, % of fluorescent control” value is 0.125%.

As for `Cc1cc(-c2ccc(N=Nc3ccc4c(S(=O)(=O)O)cc(S(=O)(=O)O)c(N)c4c3O)c(C)c2)ccc1N=Nc1ccc2c(S(=O)(=O)O)cc(S(=O)(=O)O)c(N)c2c1O`, the Potency entry is “inactive”.

For `CC1(C)S[C@@H]2[C@H](N3C(=O)C(c4ccccc4)NC3(C)C)C(=O)N2[C@H]1C(=O)O` (stereo not given in full), the “fluorescence, % of fluorescent control” value is 1.19%.

Take `CCCCCN=C(N)N/N=C/c1c[nH]c2ccc(OC)cc12`: the “fluorescence, % of fluorescent control” value is 0.0455%.

For `CO[C@H](C(=O)[C@@H](O)[C@@H](C)O)C1Cc2cc3cc(O[C@H]4C[C@@H](O[C@H]5C[C@@H](O)[C@H](O)[C@@H](C)O5)[C@@H](O)[C@@H](C)O4)c(C)c(O)c3c(O)c2C(=O)[C@H]1O[C@H]1C[C@@H](O[C@H]2C[C@@H](O[C@H]3C[C@](C)(O)[C@H](O)[C@@H](C)O3)[C@H](O)[C@@H](C)O2)[C@H](O)[C@@H](C)O1` (stereo not given in full), the Potency entry is “inactive”.
